Assay results from PubChem BioAssay AID651558 (National Center for Advancing Translational Sciences (NCATS), 2012).
The whole screen tested about 1,200 compounds, of which about 480 (40%) were called active. Another 29% or so got no clear call; they are omitted. Calls come from the whole dose curve; as a rule, active = well fitted inhibition curve with a large enough effect; inconclusive = small, poorly fitted or top-dose-only effect; inactive = no such curve, though single readings can be large or run the other way. The list shows a part of the results.

Experiment: qHTS Assay to Find Inhibitors of Chronic Active B-Cell Receptor Signaling: Hit Validation in Primary Screen; note: nearly all actives have a fitted effect of over 75% in size
Details: ABC-DLBCL IkB-luc/CBR ratio luminescence, 4 h; series mostly up to 46.1 µM; activity change, negative = inhibition: at the top concentration
Summary of the method: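 Concentration series (3 nM to 46 uM) tested on TMD8 cells induced with doxycycline for 4 h. Filter-corrected green (IkBa fusion) over red (unfused) luciferase signal; Data were normalised to 10 uM MG-132 and untreated cell wells.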
% is set by controls: 0 for no effect and ±100 for the full control effect; potency is the fitted concentration of half-maximal effect.

SMILES	activity change, negative = inhibition	Potency
CCOc1ccc(N(CC(=O)Nc2ccccc2OCC)S(=O)(=O)c2c(C)noc2C)cc1	–	2.91 µM (active)
NNC(=O)c1[nH]c2ccc(Br)cc2c1-c1ccccc1	3.52% (inactive)	–
Cc1ccc(-c2ccccc2NC(=O)CS(=O)CC(=O)Nc2ccc(C)c(Cl)c2)o1 (stereo unspecified)	-5.18% (inactive)	–
CCc1ccc(NC(=O)CSc2nc(=O)n(CCCN3CCOCC3)c3c2CCCC3)cc1	-11.2% (inactive)	–
COc1ccc(CCCC(=O)N/N=C/c2cccc(OC)c2O)cc1C	-3.33% (inactive)	–
Cc1cccc(OCCN2C(=O)C(=O)c3cc(C)ccc32)c1	–	23.1 µM (active)
CCCCC[C@H](O)/C=C/[C@@H]1[C@@H](C/C=C\CCCC(=O)O)[C@@H](O)C[C@H]1O	–	2.91 µM (active)
CCOc1cc(-c2nnc(SCC(=O)NCc3ccccc3)nc2-c2ccc(OC)c(OCC)c2)ccc1OC	–	2.59 µM (active)
O=C(CSc1cccc[n+]1[O-])c1ccc(Cl)cc1	-3.23% (inactive)	–
COc1ccc(/C=C/C(=O)c2cc(F)ccc2OC(=O)c2ccc(OC)c(OC)c2)cc1OC	–	23.1 µM (active)
O=c1cc(-c2ccc(F)cc2)[nH][nH]1	4.42% (inactive)	–
COc1ccc(C2CC(=O)Oc3cc(OC)c(OC)c(OC)c32)cc1 (stereo unspecified)	-19.3% (inactive)	–
COc1cc(C2=NOC(C(=O)NCc3ccc(F)cc3)C2)cc(OC)c1OC (stereo unspecified)	–	4.61 µM (active)
CCCC(C)NC(=O)c1ccc(C2SCC(=O)N2Cc2ccco2)cc1 (stereo unspecified)	-16.5% (inactive)	–
CC1CCCCN1C(=S)NC(=O)c1cccs1 (stereo unspecified)	-6.25% (inactive)	–
COc1ccc(/C=N/NC(=O)c2[nH]c3ccc(C)cc3c2-c2ccccc2)c(C(=O)O)c1OC	11.9% (inactive)	–
O=C(COc1ccccc1-c1ccccc1)NN=C1CCCC1	-6.57% (inactive)	–
Cc1cccc(C(=O)N[C@H](C(=O)Nc2nc3ccccc3[nH]2)C(C)C)c1	–	3.26 µM (active)
O=C(/C=C\c1ccccc1)Oc1cccc2cccnc12	71.2% (inactive)	–
C=CCC(CC(O)COCCC)C(=O)NNC(=S)Nc1ccccc1 (stereo unspecified)	-5.99% (inactive)	–
COc1ccc(/C=N/NC(=O)COc2ccccc2-c2ccccc2)cc1	–	2.59 µM (active)
Cc1nnc2ccc(-c3ccc(NS(=O)(=O)c4ccccc4[N+](=O)[O-])cc3)nn12	–	20.6 µM (active)

SMILES	activity change, negative = inhibition	Potency
Cc1cc(NC(=O)CSc2nc3ccccc3c(=O)n2C2CCCC2)no1	–	4.61 µM (active)
CCN(CC)c1ccc2c(c1)OC(N)=C(C#N)C2c1cccnc1 (stereo unspecified)	–	1.03 µM (active)
CC1CCCN(c2ccc([N+](=O)[O-])cc2C(=O)c2ccccc2)C1 (stereo unspecified)	–	3.26 µM (active)
Oc1ccccc1N=Nc1ccccc1O	5.71% (inactive)	–
Cc1cccc(NC(=S)N=Nc2c(O)n(C)c3ccc(S(=O)(=O)N4CCOCC4)cc23)c1	-17.4% (inactive)	–
CCN(CC)c1ccc(/C=N/NC(=S)NC)c(O)c1	84.8% (inactive)	–
COc1ccc(-c2csc(C3=C(O)CN(CCCN4CCCC4=O)C3=N)n2)cc1OC	–	18.4 µM (active)
Cc1ccccc1C(=O)N1CCC(C(=O)N2CCN(Cc3ccc4c(c3)OCO4)CC2)CC1	-22% (inactive)	–
COc1ccccc1NC(=O)N1CCC(c2nc3cc(C)c(C)cc3[nH]2)CC1	–	5.17 µM (active)
COc1cc(C(=O)c2cocc2C(=O)c2ccc3c(c2)OCO3)cc(OC)c1OC	–	14.6 µM (active)
C[C@]12CC[C@H]3C(=CCc4cc(O)ccc43)[C@@H]1CCC2=O	-23.1% (inactive)	–
COc1cc(C(=O)N/N=C(\C)c2ccc3c(c2)OCO3)cc(OC)c1OC	–	18.4 µM (active)
C=CCn1c(SC2CCOC2=O)nc2sc(C)c(C)c2c1=O (stereo unspecified)	-15.6% (inactive)	–
Cc1ccc(NS(=O)(=O)c2ccc(-c3cnc(C4CC4)o3)cc2)c(C)c1	–	3.26 µM (active)
COc1ccc(C(=O)/C=C2/c3ccccc3CC(C)(C)N2C)cc1	–	20.6 µM (active)
Cc1nc2c(-c3ccccc3)c[nH]n2c(=O)c1Cc1ccccc1	1.91% (inactive)	–
COc1cccc(C2NC(=S)NC(C)=C2C(=O)c2ccccc2)c1OC (stereo unspecified)	–	16.4 µM (active)
COc1ccc(OC)c(S(=O)(=O)Nc2ccc(-c3ccc4nnc(C)n4n3)cc2)c1	182% (inactive)	–
CC[C@]1(O)C[C@@H]2CN(CCc3c([nH]c4ccccc34)[C@@](C(=O)OC)(c3cc4c(cc3OC)N(C)[C@H]3[C@@](O)(C(=O)OC)[C@H](OC(C)=O)[C@]5(CC)C=CCN6CC[C@]43[C@@H]65)C2)C1	–	0.0461 µM (active)
COc1cc(OC)cc(C(=O)Oc2c(CN3CCOCC3)cc(Cl)c3cccnc23)c1	36.6% (inactive)	–
Cc1cc(C(N)=O)nn1-c1c(Cl)cc(Cl)cc1Cl	-9.85% (inactive)	–
CCCn1nnc(NC(=S)NC(=O)c2ccc(-c3ccc(Br)cc3)o2)n1	-9.53% (inactive)	–

SMILES	activity change, negative = inhibition	Potency
CCOC(=O)C(C)Oc1cccc2c(=O)n(CC(=O)NCc3ccccc3)ccc12 (stereo unspecified)	–	4.11 µM (active)
COc1cc(/C=C/c2ccc3cccc(O)c3n2)cc(OC)c1OC	–	18.4 µM (active)
O=C(NCC(=O)N1CCCC(C(F)(F)F)C1)c1ccc(Oc2ccccc2)cc1 (stereo unspecified)	-6.27% (inactive)	–
COc1ccc(OC)c(/C=C/c2ccc3cccc(O)c3n2)c1	–	20.6 µM (active)
COc1cc2c(cc1OC)-c1cc(NC3CCCCCC3)nc(=O)n1CC2	–	9.2 µM (active)
O=C(CN1CCCc2ccccc21)N/N=C/c1ccccc1O	-0.214% (inactive)	–
CCOc1ccc2c(c1)C(C)=CC(C)(C)N2S(=O)(=O)c1ccc(C)cc1	–	3.26 µM (active)
COc1ccc(-c2noc(CSc3nc(N)c(-c4ccccc4)c(=O)[nH]3)n2)cc1OC	–	7.31 µM (active)
Cc1cnn(CCC(=O)NNC(=S)NCC(C)C)c1	-5.82% (inactive)	–
CCN(CC)c1ccc(/C=N/N=C(N)N)c(O)c1	–	10.3 µM (active)
O=C(CSc1nnnn1-c1ccccc1)Nc1nsc(-c2ccc(Cl)cc2)n1	93.8% (inactive)	–
Cc1ccc(C(=O)c2cc([N+](=O)[O-])ccc2N2CCCCC2)cc1	–	2.31 µM (active)
COc1ccc(CNC(=O)/C(C#N)=C/c2cccc(OC)c2OC)cc1	–	18.4 µM (active)
O=C1N/C(=C/c2ccc(N3CCOCC3)o2)C(=O)N1c1ccccc1	–	16.4 µM (active)
S=c1[nH]cnc2sc(-c3ccccc3)cc12	-6.35% (inactive)	–
CCOC(=O)N1CCN(S(=O)(=O)c2ccc(C(=O)Nc3ccc(F)cc3F)cc2)CC1	–	20.6 µM (active)
CCCCC[C@H](O)/C=C/[C@@H]1[C@@H](C/C=C\CCCC(=O)OC)[C@@H](O)C[C@H]1O	–	0.103 µM (active)
COc1ccc(-c2cc(C(=O)N/N=C(\C)c3cccnc3)c3ccccc3n2)cc1	32% (inactive)	–
CN(CC(=O)Nc1ccccc1C(F)(F)F)C(=O)c1ccccc1Sc1ccccc1C#N	-11.6% (inactive)	–
S=c1c2c(nc3nc[nH]n13)CCC2	-4.25% (inactive)	–
C/C(=N\NC(=O)COc1ccccc1-c1ccccc1)c1ccccn1	41.6% (inactive)	–
Cc1cccc(C)c1-n1c(C)cc(/C=N/NC(N)=S)c1C	-9.78% (inactive)	–
